This note sets out measurements from PubChem BioAssay (NCI).

Several values for one entry are separate records, joined by “and”; a condition that tells them apart may be missing. Equal values may be shown once. Compounds without any hit were thinned out: in the full panel of roughly 83,000, 20% have a hit.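 Treatment: one concentration, 48 hours, 96-well format. Scoring: percent growth, with anything below 10 considered active.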 Activity calls are given as the source filed them.

The test system of this experiment is SR leukemia. Nature of the experiment: NCI-60 one-dose screen, 48 h (100 = growth as untreated, 0 = no growth, -100 = all killed). The conditions noted are these: 10 µM unless noted.
Regarding `CCCCn1c(=O)c(C(=O)NCc2ccccc2Cl)c(O)c2ccccc21`, the growth is 60.4% (inactive).

Consider `O=C(NCCCN1CC1)Nc1cccc2ccccc12`, for which the growth was 102% (inactive) and 87.1% (inactive).

For the compound `Oc1cc(N2CC2)c(O)cc1N1CC1`, the growth was 21.6% (inactive).

With `CC12CCC3C4CCC(=O)C=C4CCC3C1CC1CC(=O)OC12` (configuration not stated), the growth is 90.6% (inactive).

On to `CCOP(=O)(OCC)C(=O)N(CC)CC`, for which the growth is 91.2% (inactive).

As to `C#Cc1cccc(Nc2nc(Cl)nc3cc(NC(=O)CF)ccc23)c1`, the growth was 22.1% (inactive).

As for `CC[C@H](C)[C@H](NC(=O)[C@H]1CCCCN1C)C(=O)N(C)[C@H](C(=O)NC12CC(C(=O)N[C@@H](Cc3ccccc3)C[C@H](C)C(=O)OC)(C1)C2)C(C)C`, the growth is 114% (inactive).

As to `CN1CCC2(CC1)C(C#N)C(=O)NC(=O)C2C#N` (configuration not stated), the growth was 86.5% (inactive).

Regarding `CC12CCC3C(CCC4CC(O)CCC43C)C1CCC2=O` (configuration not stated), the growth is 86.1% (inactive).

In the case of `C=CC[PH+](c1ccccc1)c1ccccc1.C=CC[PH+](c1ccccc1)c1ccccc1.[Pt+2].[S-]c1nc2ccccc2[nH]1.[S-]c1nc2ccccc2[nH]1`, the growth is 4.38% (active).

With `Cc1cc[c-]cc1.Fc1c[c-]c(-c2ccccn2)c(F)c1.[Pt+2].c1ccc([PH+](c2ccccc2)c2ccccn2)cc1`, the growth is 42.5% (inactive).

As to `C=C[Se]CC(=O)/C=C/c1ccccc1`, the growth is 58.7% (inactive).

For `CCCCCCCCCCCCCCCCCC1OCC(COC(=O)O[C@@H](C(=O)O[C@H]2C[C@@]3(O)[C@@H](OC(=O)c4ccccc4)[C@@H]4[C@]5(OC(C)=O)CO[C@@H]5C[C@H](O)[C@@]4(C)C(=O)[C@H](OC(C)=O)C(=C2C)C3(C)C)[C@@H](NC(=O)c2ccccc2)c2ccccc2)O1` (some centres not stated), the growth was 18% (inactive).

Regarding `CC1(C)C=Cc2c(ccc3c2[N+]([O-])=C2C3=C[C@@]34NC(=O)[C@]5(CCCN5C3=O)C[C@@H]4C2(C)C)O1`, the growth is 15.4% (inactive).

`O=C(O)C1C(C(=O)O)C2(Cl)C(Cl)=C(Cl)C1(Cl)C2(Cl)Cl` (configuration not stated): the growth was 104% (inactive) and 118% (inactive).

As to `CNC(=O)O/N=C(\SC)C(=O)N(C)C`, the growth was 72.2% (inactive).

With `C[C@]12CCc3sc(Nc4ccc(F)cc4F)nc3C1=CC[C@@H]1[C@@H]2CC[C@]2(C)C(=O)CC[C@@H]12`, the growth is 0.71% (active).

Regarding `N#CC(C#N)=C(C#N)C#N`, the growth was 105% (inactive).

As for `N#CCC(=O)c1ccccc1`, the growth is 107% (inactive).

Turning to `O=C(O)c1ccc(=O)[nH]c1`, the growth is 87.7% (inactive) and 105% (inactive).

For the compound `CC[C@H](C)[C@H](NC(=O)CN(C)C)C(=O)N(C)[C@H](C[C@@H](OC(C)=O)c1nc(C(=O)NC23C4C5C2C2C3C4C52C(=O)OC)cs1)C(C)C` (some centres not stated), the growth was 10.4% (inactive).

Consider `CNC(=O)Oc1ccc(Cl)cc1SSc1cc(Cl)ccc1OC(=O)NC`, for which the growth is 67.7% (inactive).

On to `CC(=O)OC1CC2(O)C(CCC3(C)C(c4ccc(=O)oc4)CCC32O)C2(C)CCC(OC3OC(CO)C(O)C(O)C3O)C=C12` (configuration not stated), for which the growth is -15.3% (active).

With `Oc1ccc(O)c(Cl)c1`, the growth is 70.4% (inactive) and 94.5% (inactive).

Take `CC(=O)Nc1nc2c(s1)C1=CC[C@H]3[C@@H]4CC[C@H](OC(C)=O)[C@@]4(C)CC[C@@H]3[C@@]1(C)CC2`: the growth was 21.5% (inactive).

Regarding `O=C(O)C(F)F`, the growth is 109% (inactive).

In the case of `CC[C@H](C)[C@H](NC(=O)C12CC(NC)(C1)C2)C(=O)N(C)[C@H](C[C@@H](OC(C)=O)c1nc(C(=O)N[C@@H](Cc2ccccc2)C[C@H](C)C(=O)OC)cs1)C(C)C`, the growth is -2.59% (active).

`NC(=O)Oc1cc(OC(N)=O)cc(N(CCCl)CCCl)c1`: the growth is -17.1% (active).

`CC[PH+](CC)CC.O=COC1OC([S-])C(OC=O)C(OC=O)C1OC=O.[Au+]` (configuration not stated): the growth was -18.4% (active).

For `CCOC(=O)c1ccccc1C(=O)OCC`, the growth was 128% (inactive).

As for `C[C@@H]1C/C=C\C(=O)O[C@H](/C=C/C#C/C=C/C(C)(C)[C@@H](O)c2cccc(O)c2Br)[C@@H](C)/C=C/[C@H](C)C[C@H](OC(N)=O)C1`, the growth is 5.45% (active).

As for `Cc1c(C)c(N)c(C)c(C)c1N`, the growth was 69.5% (inactive).

As to `Nc1ccc(P(=O)(O)O)cc1`, the growth was 108% (inactive) and 115% (inactive).

As for `OCCN=Cc1c[nH]c2ccccc12`, the growth is 95.4% (inactive).

As for `S=P(SP(=S)(c1ccccc1)c1ccccc1)(c1ccccc1)c1ccccc1`, the growth is 93.7% (inactive).

Consider `CN1CCc2cc3c(cc2C1O)OCO3` (configuration not stated), for which the growth is 101% (inactive).

As to `Cc1cc(NC(=O)NCCCOc2ccc(N3C(N)=NC(N)=NC3(C)C)cc2Cl)ccc1S(=O)(=O)F`, the growth was 22.4% (inactive).
